In PubChem BioAssay one finds growth inhibition, inhibition and outcome data, which are given here for 20 molecules.

A number with no mark means an inactive call. For some of these results: Measured potencies and affinities stand elsewhere. Calls of active or inactive are those of the source. Unless noted, the rule behind the calls is not given here.

Experiment [1] is described as follows: antimalarial activity against Dd2 strain (AID 2302;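 active = growth inhibition above 50% at the single 2 µM test dose, taken to imply half-maximal potency below 2 µM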;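 note: 0% = DMSO untreated growth and 100% = chloroquine plus artemisinin killed control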). Particulars: P. falciparum Dd2 in RBCs, LDH growth readout, 72 h; at 2 µM; hits give high values.
The nature of experiment [2]: human hepatoma cell viability loss – ATP luminescence, cytotoxicity control for P. falciparum antimalarial project, primary screen (AID 2303;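 active = inhibition above 50%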;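 note: 0% = DMSO wells and 100% = digitonin-killed cells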). Particulars: HepG2 viability, 24-48 h, at 10 µM, hits give high values.
Experiment [3] deals with L-lactate dehydrogenase (Plasmodium falciparum (isolate CDC / Honduras)) (UniProt Q27743). Kind of experiment: PfLDH activity inhibition – cell lysate, 3D7 strain, counter-screen for P. falciparum growth inhibition project (AID 2304).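 Note: 0% = vehicle and 100% = reference inhibitor.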 Conditions: P. falciparum 3D7 crude extract, LDH APAD/NBT absorbance; at 2 µM; hits give high values.
Experiment [4] is described as follows: inhibition of 3D7 malaria parasite growth – strain 3D7 (AID 2306).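 Note: 0% = DMSO wells and 100% = chloroquine plus artemisinin control wells.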 Particulars: P. falciparum 3D7 erythrocytic growth, LDH absorbance, 72 h; at 2 µM; hits give high values.
Experiment [5] concerns the target Calcium-dependent protein kinase 1 (Plasmodium falciparum (isolate 3D7)) (UniProt P62344). Briefly: PfCDPK1 kinase inhibitors, biochemical, TCAMS library (AID 1159585; cut-off not given, nearly all actives have IC50 up to about 0.98 µM;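 note: inhibitors leave more ATP so luminescence rises with inhibition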). Particulars: recombinant PfCDPK1, Kinase-Glo ATP depletion luminescence.
Experiment [6] has as its target Plasmodium falciparum protein kinase 6 (PK6, PF3D7_1337100) (UniProt Q8IDW1). Briefly: PfPK6 kinase inhibitors, biochemical, TCAMS library (AID 1159586). Conditions: recombinant PfPK6, Kinase-Glo ATP depletion luminescence.
The target of experiment [7] is Protein kinase 7 (PK7), Plasmodium falciparum 3D7 (PF3D7_0213400) (UniProt Q7YTF7). Kind of experiment: inhibition of Plasmodium PK7 catalytic activity – biochemical, TCAMS antimalarial set, Kinase-Glo luminescence (AID 1159587). Particulars: recombinant PfPK7, Kinase-Glo ATP depletion luminescence.
Experiment [8] concerns the target Calcium-dependent protein kinase 4 (Plasmodium falciparum (isolate 3D7)) (UniProt Q8IBS5). Kind of experiment: PfCDPK4 kinase inhibitors, biochemical, TCAMS library (AID 1159588; cut-off not given, nearly all actives have IC50 up to about 0.91 µM). Conditions: recombinant PfCDPK4, Kinase-Glo ATP depletion luminescence.

Sequence of L-lactate dehydrogenase (Plasmodium falciparum (isolate CDC / Honduras)) (Q27743 whole entry, looked up): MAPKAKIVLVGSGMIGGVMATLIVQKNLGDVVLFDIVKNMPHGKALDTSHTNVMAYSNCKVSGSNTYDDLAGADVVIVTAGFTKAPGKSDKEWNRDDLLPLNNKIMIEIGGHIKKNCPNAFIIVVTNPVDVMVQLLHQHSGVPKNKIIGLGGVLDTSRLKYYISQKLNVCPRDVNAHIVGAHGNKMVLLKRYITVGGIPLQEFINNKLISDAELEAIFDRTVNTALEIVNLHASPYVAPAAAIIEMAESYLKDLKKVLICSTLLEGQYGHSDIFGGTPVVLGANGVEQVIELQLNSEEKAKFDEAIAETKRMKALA
Sequence of Protein kinase 7 (PK7), Plasmodium falciparum 3D7 (PF3D7_0213400) (Q7YTF7 1-343): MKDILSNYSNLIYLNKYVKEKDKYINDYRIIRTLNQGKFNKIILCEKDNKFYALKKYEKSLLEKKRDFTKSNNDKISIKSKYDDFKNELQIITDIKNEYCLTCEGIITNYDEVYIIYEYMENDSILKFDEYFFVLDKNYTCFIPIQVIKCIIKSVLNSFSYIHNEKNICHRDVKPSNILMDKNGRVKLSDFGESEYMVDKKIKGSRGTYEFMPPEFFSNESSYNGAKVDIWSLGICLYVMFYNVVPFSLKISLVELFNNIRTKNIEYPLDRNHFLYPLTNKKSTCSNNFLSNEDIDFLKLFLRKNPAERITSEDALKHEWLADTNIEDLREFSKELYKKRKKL
Sequence of Plasmodium falciparum protein kinase 6 (PK6, PF3D7_1337100) (Q8IDW1 1-305): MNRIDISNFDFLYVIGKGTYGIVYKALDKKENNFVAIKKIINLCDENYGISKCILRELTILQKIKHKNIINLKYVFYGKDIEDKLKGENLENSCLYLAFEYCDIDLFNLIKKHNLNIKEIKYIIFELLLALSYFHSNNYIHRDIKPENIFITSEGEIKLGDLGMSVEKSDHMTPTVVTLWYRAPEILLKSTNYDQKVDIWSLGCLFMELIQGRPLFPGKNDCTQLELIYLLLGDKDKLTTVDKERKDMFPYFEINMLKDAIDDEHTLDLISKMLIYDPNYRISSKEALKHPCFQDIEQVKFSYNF
Sequence of Calcium-dependent protein kinase 4 (Plasmodium falciparum (isolate 3D7)) (Q8IBS5 whole entry, looked up): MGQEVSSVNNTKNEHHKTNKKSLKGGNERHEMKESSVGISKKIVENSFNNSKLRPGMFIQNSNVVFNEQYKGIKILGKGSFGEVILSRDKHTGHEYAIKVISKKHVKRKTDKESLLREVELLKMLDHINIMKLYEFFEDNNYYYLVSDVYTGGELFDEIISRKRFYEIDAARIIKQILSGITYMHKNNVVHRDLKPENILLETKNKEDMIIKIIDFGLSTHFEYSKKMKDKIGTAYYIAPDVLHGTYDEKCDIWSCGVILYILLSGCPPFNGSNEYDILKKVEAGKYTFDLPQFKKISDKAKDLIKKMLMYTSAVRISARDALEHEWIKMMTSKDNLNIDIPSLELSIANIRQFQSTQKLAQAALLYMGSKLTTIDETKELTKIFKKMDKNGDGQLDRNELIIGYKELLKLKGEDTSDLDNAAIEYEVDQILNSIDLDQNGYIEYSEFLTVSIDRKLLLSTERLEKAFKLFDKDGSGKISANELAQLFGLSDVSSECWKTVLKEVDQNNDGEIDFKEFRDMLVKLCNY
Sequence of Calcium-dependent protein kinase 1 (Plasmodium falciparum (isolate 3D7)) (P62344 whole entry, looked up): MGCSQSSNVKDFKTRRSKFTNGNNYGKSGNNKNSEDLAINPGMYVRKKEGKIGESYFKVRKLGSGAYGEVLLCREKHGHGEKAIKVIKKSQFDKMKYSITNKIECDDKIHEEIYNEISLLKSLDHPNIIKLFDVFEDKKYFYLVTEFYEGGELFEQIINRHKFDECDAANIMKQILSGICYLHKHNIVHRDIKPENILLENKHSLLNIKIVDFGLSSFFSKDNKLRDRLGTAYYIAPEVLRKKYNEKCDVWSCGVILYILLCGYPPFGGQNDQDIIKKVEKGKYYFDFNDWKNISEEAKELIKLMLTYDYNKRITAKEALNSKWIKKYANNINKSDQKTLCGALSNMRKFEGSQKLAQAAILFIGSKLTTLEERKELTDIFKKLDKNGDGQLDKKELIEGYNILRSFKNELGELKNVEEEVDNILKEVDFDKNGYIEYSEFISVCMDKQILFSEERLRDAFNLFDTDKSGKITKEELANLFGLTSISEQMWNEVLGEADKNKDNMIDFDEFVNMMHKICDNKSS

In the case of `COCCNc1nc(N2CCC(CNC(=O)c3ccc(-c4ccc(C(=O)N(C)C)cc4C)cc3)CC2)nc2cc(OC)c(OC)cc12`, the growth inhibition is 97% (active) in experiment [1] and 98% (active) in experiment [4]. For the same molecule, the inhibition was 12% in experiment [2] and 3% in experiment [3]. Also, the outcome in experiment [5], in experiment [6], in experiment [7] and in experiment [8] was inactive.
Regarding `CC(C)C[C@@H](CNC[C@H](CC(C)C)NC(=O)OC(C)(C)C)NC(=O)OC(C)(C)C`, the growth inhibition in experiment [1] was 58% (active); in experiment [4], 88% (active). Further, the figures for the inhibition in experiment [2] and in experiment [3] were 4% and 1%, respectively. Moreover, the result in experiment [5], in experiment [6], in experiment [7] and in experiment [8] was inactive.
On to `Cc1ccccc1C1CCN(C2CCC(NC(=O)/C=C/c3ccc(F)cc3)CC2)CC1` (stereo not given), for which the growth inhibition was 30% in experiment [1] and 87% (active) in experiment [4]. Also, the results for the inhibition in experiment [2] and in experiment [3] were 61% (active) and -2%, respectively. Besides, the result in experiment [5], in experiment [6], in experiment [7] and in experiment [8] was inactive.
As for `Cc1cccc2[nH]c(-c3ccc(-c4cccc(NC(=O)C(C)CN5CCN(C)CC5)c4)s3)nc12` (stereo not given), the growth inhibition in experiment [1] is 75% (active); in experiment [4], 97% (active). The results for the inhibition in experiment [2] and in experiment [3] were 11% and -6%, respectively. For the same molecule, the outcome in experiment [5], in experiment [6], in experiment [7] and in experiment [8] was inactive.
For `CC(=O)NCCNc1nccc(N2CCc3ncnc(Nc4ccc(OCc5ccccn5)c(Cl)c4)c3C2)n1`, the growth inhibition in experiment [1] and in experiment [4] was 99% (active) throughout. Further, the inhibition was -12% in experiment [2] and 10% in experiment [3]. Besides, the outcome in experiment [5], in experiment [6], in experiment [7] and in experiment [8] was inactive.
Regarding `CCCCNc1cc(C)nc(NCc2ccccc2)n1`, the growth inhibition in experiment [1] was 37%; in experiment [4] it was 97% (active). The inhibition in experiment [2] was 23%; in experiment [3], 3%. Also, the outcome in experiment [5], in experiment [6], in experiment [7] and in experiment [8] was inactive.
`Cc1cnc(CN(Cc2ccc(-c3ccc(CNCCc4ccc(S(C)(=O)=O)cc4)cn3)cc2)C(=O)c2ccc([N+](=O)[O-])c(C)c2)cn1`: the growth inhibition in experiment [1] is 15%; in experiment [4], 93% (active). The values for the inhibition in experiment [2] and in experiment [3] were -4% and 4%, respectively. Moreover, the result in experiment [5], in experiment [6], in experiment [7] and in experiment [8] was inactive.
Turning to `COc1ccc(NC(=O)CCNc2cc(C)nc(NCCOc3ccccc3)n2)cc1`, the growth inhibition was 2% in experiment [1] and 96% (active) in experiment [4]. The figures for the inhibition in experiment [2] and in experiment [3] were 0% and -1%, respectively. Also, the outcome in experiment [5], in experiment [6], in experiment [7] and in experiment [8] was inactive.
`COCC(C)n1c(C)cc(C(=O)CSc2nnc(Nc3ccccc3)s2)c1C` (stereo not given): the growth inhibition was 98% (active) in experiment [1] and 97% (active) in experiment [4]. Besides, the results for the inhibition in experiment [2] and in experiment [3] were -5% and -6%, respectively. In addition, the result in experiment [5], in experiment [6], in experiment [7] and in experiment [8] was inactive.
Turning to `Cc1cccc2[nH]c(-c3cccc(-c4cccc(CNCc5ccc(S(C)(=O)=O)cc5)c4)c3)nc12`, the growth inhibition in experiment [1] was 66% (active); in experiment [4], 100% (active). In addition, the inhibition in experiment [2] was 13%; in experiment [3], 0%. The outcome in experiment [5], in experiment [6], in experiment [7] and in experiment [8] was inactive.
For the molecule `O=S(=O)(Nc1cccc(CCN2CCC(N3CCCCC3)CC2)c1)c1ccc(-c2ccccc2)cc1`, the values for the growth inhibition in experiment [1] and in experiment [4] were 49% and 100% (active), respectively. Also, the results for the inhibition in experiment [2] and in experiment [3] were 76% (active) and 1%, respectively. Moreover, the outcome in experiment [5], in experiment [6], in experiment [7] and in experiment [8] was inactive.
For `O=C(NCCCCCCNCc1ccc(-c2ccccc2)cc1)Nc1ccc(Cl)c(Cl)c1`, the growth inhibition in experiment [1] was 2%; in experiment [4], 90% (active). For the same molecule, the inhibition in experiment [2] is 14%; in experiment [3], -1%. The result in experiment [5], in experiment [6], in experiment [7] and in experiment [8] was inactive.
Consider `CC1=C(C(=O)OCCOCc2ccccc2)C(c2ccccc2C(F)(F)F)C(C(=O)OCCOCc2ccccc2)=C(C)N1`, for which the growth inhibition was 87% (active) in experiment [1] and 89% (active) in experiment [4]. In addition, the inhibition in experiment [2] was -7%; in experiment [3], 3%. The outcome in experiment [5], in experiment [6], in experiment [7] and in experiment [8] was inactive.
For `CO/C(=C\C=C\c1cc2cc(Cl)c(Cl)cc2[nH]1)C(=O)NCCCN1CCN(c2cccc(OC)c2)CC1`, the values for the growth inhibition in experiment [1] and in experiment [4] were 93% (active) and 100% (active), respectively. Further, the values for the inhibition in experiment [2] and in experiment [3] were 61% (active) and 0%, respectively. Also, the outcome in experiment [5], in experiment [6], in experiment [7] and in experiment [8] was inactive.
With `Cc1sc2cc(Cl)cc(Cl)c2c1S(=O)(=O)Nc1ccc2nccc(N3CCNCC3)c2c1`, the growth inhibition was 99% (active) in experiment [1] and 100% (active) in experiment [4]. The inhibition in experiment [2] was 24%; in experiment [3] it was -8%. The result in experiment [5], in experiment [6], in experiment [7] and in experiment [8] was inactive.
For `COc1ccc(OC)c2c1C[C@@H]1NC[C@H]2c2c(OC)ccc(OC)c21`, the growth inhibition in experiment [1] is 3%; in experiment [4] it was 99% (active). Also, the inhibition in experiment [2] is 2%; in experiment [3], 1%. Also, the outcome in experiment [5], in experiment [6], in experiment [7] and in experiment [8] was inactive.
As to `Cc1cc(NCc2ccc(F)cc2)nc2cc(O)ccc12`, the figures for the growth inhibition in experiment [1] and in experiment [4] were 85% (active) and 98% (active), respectively. The inhibition in experiment [2] is 14%; in experiment [3] it was -7%. For the same molecule, the outcome in experiment [5], in experiment [6], in experiment [7] and in experiment [8] was inactive.
As to `CC(C)Cn1c(Sc2ccc(C#N)c([N+](=O)[O-])c2)nnc1-c1cccc(Cl)c1`, the growth inhibition in experiment [1] was 95% (active); in experiment [4] it was 98% (active). For the same molecule, the inhibition in experiment [2] is 24%; in experiment [3], 5%. The outcome in experiment [5], in experiment [6], in experiment [7] and in experiment [8] was inactive.
As for `CCCC(C)N(Cc1ccc(C(C)(C)C)cc1)C(=O)c1cccc(OC)c1` (stereo not given), the growth inhibition in experiment [1] is 89% (active); in experiment [4], 100% (active). Further, the inhibition was 9% in experiment [2] and 1% in experiment [3]. Moreover, the result in experiment [5], in experiment [6], in experiment [7] and in experiment [8] was inactive.
Take `CCOC(=O)N/N=C/[C@H](CCc1ccccc1)NC(=O)[C@H](CC(C)C)NC(=O)c1cc2cccc(OC)c2o1`: the growth inhibition is 58% (active) in experiment [1] and 84% (active) in experiment [4]. Further, the inhibition was 3% in experiment [2] and 2% in experiment [3]. Also, the outcome in experiment [5], in experiment [6], in experiment [7] and in experiment [8] was inactive.
